# BaF3 parental – reduces parental Ba/F3 cell viability, JAK2V617F counter-screen; CellTiter-Glo ATP luminescence; inhibition, % at 5.6 µM; 220,000 tested, 1.1% active;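 active = inhibition above a per-campaign cutoff, the mean inhibition of all tested compounds plus 3 SD, cut at about 27% in these data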;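 note: 0% = DMSO wells and 100% = JAK Inhibitor I control wells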
# IEC-6 tox – counter-screen for KLF5 inhibitors: cytotoxicity in IEC-6 cells | IEC-6 cytotoxicity, luminescence viability | 290,000 tested, 0.78% active | inhibition, % at 5 µM;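 note: 0% = plate median of test compound wells and 100% = cytotoxic reference compound wells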
# KLF5 inh – suppresses KLF5 promoter-driven expression | DLD-1 KLF5 promoter-luciferase reporter, luminescence | inhibition, % at 5 µM | 290,000 tested, 0.23% active | AID 1700;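 active = inhibition above a per-plate limit of that plate's mean compound inhibition plus 3 SD, cut at about 60% in these data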;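 note: 0% = DMSO wells and 100% = LY294002 at 200 µM; higher means less KLF5 promoter-driven luciferase light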
# APP 5UTR inh – APP translation inhibition. inhibition, % at 2 µM. 190,000 tested, 0.82% active. AID 1285. SH-SY5Y APP 5'UTR-luciferase reporter, luminescence;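 active = inhibition above a set limit, derived from the sample mean plus 3 SD, cut at about 45% in these data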
# Ba/F3 V617F tox – lowers viability of Ba/F3 cells expressing EpoR and JAK2V617F. ATP luminescence. inhibition, % at 5.6 µM. 220,000 tested, 1.1% active. AID 1446;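 active = inhibition above the campaign mean plus 3 SD over all tested compounds, cut at about 24% in these data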;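 note: cytokine-independent growth of Ba/F3 cells driven by EpoR plus mutant JAK2; 0% = DMSO-treated cells and 100% = JAK inhibitor I control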
# IEC-6 tox confirm – confirmation of cytotoxic compounds in rat IEC-6 intestinal epithelial cells; shares compounds with IEC-6 tox; IEC-6 rat intestinal epithelial viability, luminescence; inhibition, % at 5 µM; 1,900 tested, 63% active;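 note: 0% = vehicle and 100% = reference cytotoxic drug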
# * hit, by the source's call; x = not tested or not shown. In the library only some 1.9% were active in any assay of this set; here they are far more common. Cut-off read from the data, not from the text of the source, unless noted: active = inhibition above about 22%; inactive = the rest.
SMILES,BaF3 parental,IEC-6 tox,KLF5 inh,APP 5UTR inh,Ba/F3 V617F tox,IEC-6 tox confirm
O=c1[nH]cnc(O)c1N=Nc1ccccc1,x,-4.7,-25.6,x,x,x
Cc1ccc(-c2cc(C(=O)N/N=C/c3c[nH]c4ccccc34)[nH]n2)cc1,58.3*,42.8*,14.5,76.4*,57.4*,51.7*
O=C(Nc1ccc(N2CCN(C(=O)c3ccco3)CC2)cc1)c1ccc2c(c1)OCO2,6.5,6.5,0.3,8.5,4.5,x
OC[C@H]1OC(Nc2ccc(N=Nc3ccccc3)cc2)[C@@H](O)[C@@H](O)[C@@H]1O (some centres undefined),3.2,-6.7,-75.3,x,-6.4,x
CC(=O)Nc1nc(NC(=O)/C=C/c2ccccc2)n(-c2ccccc2)n1,10.4,24.1*,27.0,11.4,5.3,16.7
Cc1ccc(C(=O)NC(C#N)=C(Cl)Cl)cc1,-4.3,70.2*,-15.7,57.7*,11.4,18.8
N#Cc1c(-c2ccccc2)c(-c2ccccc2)nn(CC(=O)NNC(=O)Nc2ccc(Cl)cc2)c1=O,1.6,-4.7,14.1,x,-6.7,x
O=C(Nc1ccc(N2CCN(C(=O)c3ccccc3)CC2)cc1)c1ccc([N+](=O)[O-])o1,76.8*,85.0*,22.6,94.3*,99.0*,34.9*
COc1ccc(NS(=O)(=O)c2cc(-c3cnc(C4CC4)o3)ccc2C)cc1,x,80.7*,40.6,x,x,73.8*
O=S(=O)(Nc1ccccc1)c1ccc(-c2cnc(C3CC3)o2)cc1,x,41.5*,39.1,x,x,32.6*
O=C(/C=C/c1ccccc1)Nc1ccc(Br)cn1,5.5,26.5*,-66.5,63.4*,8.8,56.0*
Cc1ccccc1C(=O)N1CCN(c2ccc(NC(=O)c3ccc([N+](=O)[O-])o3)cc2)CC1,x,97.9*,48.6,x,x,34.7*
O=C(c1cc(COc2cccc(C(F)(F)F)c2)on1)N1C[C@H]2CC[C@H]1C2,x,-0.4,-86.2,x,x,x
Cc1cnc(NC(=O)C2CC(=O)N(c3cccc(Cl)c3)C2)s1 (centres undefined),x,72.7*,59.1,x,x,33.0*
Cc1ccc(S(=O)(=O)N(C)C)cc1NC(=S)Nc1cccc2ccccc12,x,61.7*,-8.9,x,x,3.8
COc1cc2ncnc(NCc3ccccc3)c2cc1OC,5.2,26.2*,6.2,-2.4,1.1,30.1*
CC(NS(=O)(=O)c1ccccc1)C(c1cccs1)N1CCN(C)CC1 (centres undefined),5.9,0.2,-21.4,1.4,-1.4,x
O=C(Nc1ccc(-c2nc3ccccc3[nH]2)cc1)c1c(F)c(F)c(F)c(F)c1F,1.0,-2.5,-17.1,-5.2,-1.9,x
CCc1c(C)nc2ncnn2c1Nc1ccc(C)cc1,x,9.5,-13.7,x,x,x
COc1ccc(C(=O)CSc2nnc(CNc3ccc(F)cc3)o2)cc1,2.8,-1.4,-15.4,-12.6,-1.8,x
CC1(C)N=C(N)N=C(N)N1c1ccc(Oc2ccc(Cl)cc2)c(Cl)c1,x,55.1*,2.1,x,x,32.7*
O=C(C1=C[C@H](c2ccccc2)C[C@H](OCCCCO)O1)N1CCN(Cc2ccccc2)CC1,1.0,-2.7,-13.2,8.7,0.7,x
CC1c2cc3c(cc2CCN1C(=O)c1cccc(Cl)c1)OCCCO3 (centres undefined),x,24.7*,-10.0,x,x,7.5
COc1ccccc1CNC(=O)c1ccc(OC(F)F)c(OC)c1,-0.2,35.4*,0.1,-15.7,-0.4,1.7
O=C(NCCCN1CCOCC1)C1COc2ccccc2O1 (centres undefined),6.6,-2.0,-17.1,-5.4,-0.8,x
SMILES,BaF3 parental,IEC-6 tox,KLF5 inh,APP 5UTR inh,Ba/F3 V617F tox,IEC-6 tox confirm
COc1ccccc1-c1c(C#N)c(N)nc2c1CCc1ccccc1-2,8.2,23.5*,15.8,-2.7,11.7,19.0
COc1cc(/C=C(\C#N)C(N)=O)ccc1OCc1c(C)no[n+]1[O-],0.5,-5.5,-27.1,x,-5.2,x
COc1cccc(N=Nc2ccc3cccnc3c2O)c1,x,29.5*,61.0,x,x,55.7*
OC1(c2cccs2)CN(c2ccc(Cl)cc2)C2=[N+]1CCCC2 (centres undefined),32.2*,0.7,-45.2,13.7,16.7,x
COc1ccccc1NC(=O)CN1C(=O)CSC(C)C1=O (centres undefined),3.2,-11.5,-10.5,-1.0,0.5,x
O=C(c1cccc(N2CCCC2=O)c1)N1CCN(c2cccc(Cl)c2)CC1,x,44.2*,13.4,x,x,17.4
S=c1nc[nH]c2nc[nH]c12,x,82.9*,46.7,x,x,69.3*
COc1cc(C2C3=C(CC(C)(C)CC3=O)OC3=C2C(=O)CC(C)(C)C3)cc([N+](=O)[O-])c1O,3.1,-5.2,-15.2,-23.9,-1.6,x
CC(=O)c1cccc(NS(=O)(=O)c2ccc(-c3cnc(C4CC4)o3)cc2)c1,x,37.5*,21.8,x,x,37.6*
COc1cccc(NC(=O)CSc2ccc3nnc(-c4cccnc4)n3n2)c1,x,3.1,-25.5,x,x,x
CCC(C)C(NC(=O)c1ccccc1NC(=O)c1ccco1)C(=O)NC1CCCCC1 (centres undefined),3.0,-4.2,-12.0,4.9,-0.3,x
CCOC(=O)CSC1=C(C#N)C(c2ccc(C)s2)CC(=O)N1 (centres undefined),77.5*,74.9*,52.7,91.4*,81.1*,52.5*
COc1ccccc1NC(=O)N(CCN1CCOCC1)Cc1cc2cc(C)cc(C)c2[nH]c1=O,9.0,4.9,-0.5,-1.3,1.6,x

# Screens as filed in PubChem BioAssay.
